# AmpC inh detg: qHTS Inhibitors of AmpC Beta-Lactamase (assay with detergent); AmpC hydrolysis of nitrocefin, absorbance 480 nm, 0.01% Triton; Potency, µM (titrated, usually from 114 µM), for inactives: at the highest dose activity change, negative = inhibition, hits mostly inhibitors; 0.041% of 370,000 active;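 note: 0% = no-compound wells and -100% = no-enzyme wells; nearly all actives have a fitted effect of over 25% in size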
# Target sequence (P00811 whole entry, looked up): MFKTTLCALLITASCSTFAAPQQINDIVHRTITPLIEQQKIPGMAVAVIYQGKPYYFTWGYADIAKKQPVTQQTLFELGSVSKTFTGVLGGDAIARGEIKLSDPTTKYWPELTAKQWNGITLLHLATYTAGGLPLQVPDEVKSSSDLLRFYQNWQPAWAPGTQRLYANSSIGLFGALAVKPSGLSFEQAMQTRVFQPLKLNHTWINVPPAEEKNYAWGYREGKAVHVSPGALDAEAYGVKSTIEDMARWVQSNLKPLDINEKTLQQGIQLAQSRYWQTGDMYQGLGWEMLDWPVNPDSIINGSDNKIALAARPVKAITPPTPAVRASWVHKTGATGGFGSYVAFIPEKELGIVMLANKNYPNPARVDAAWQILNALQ
#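 20 mM phosphate pH 7.0 + 0.01% (detergent screen) or 0.0001% Triton X-100; 5.3 nM AmpC reagent; cpd preinc 15 min RT; nitrocefin (800 uM stock) to start; A480 q20 s × 4 min; Activity was normalised to no-enzyme and no-compound control wells.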
# AmpC no deterg: qHTS Inhibitors of AmpC Beta-Lactamase (assay without detergent). P00811. AmpC nitrocefin hydrolysis, absorbance 480 nm, 0.0001% Triton. Potency, µM (highest dose often 57.1 µM), for inactives: at the top dose activity change, negative = inhibition, actives largely listed as inhibitors. 0.52% of 330,000 active. AID 485341, 2010;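 note: plate controls were no compound for no effect and no enzyme for full effect; nearly all actives have a fitted effect of over 20% in size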
#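 AmpC (5.3 nM in the dispensed reagent) in 20 mM phosphate pH 7.0 with 0.01% (detergent screen) or 0.0001% Triton X-100 was preincubated with compounds for 15 min at room temperature. Nitrocefin was then added from an 800 uM solution, and hydrolysis was followed at 480 nm.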
# AMA1-RON2 inh: qHTS for Inhibitors of AMA1-RON; Towards Development of Antimalarial Drug Lead: Primary Screen | Potency, µM (series often up to 58.2 µM), inactives show at the top dose activity change, negative = inhibition, actives largely listed as inhibitors | Plasmodium falciparum AMA1 (3D7) - RON2 peptide interaction | AlphaScreen AMA1-biotinylated RON2 peptide binding | 0.2% of 360,000 active | AID 720542, 2013;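 note: 0% = vehicle wells and -100% = peptide control; nearly all actives have a fitted effect of over 45% in size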
#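 AMA1 (3D7) with his tag at 25 nM final met compounds first, then biotinylated RON2 peptide at 25 nM; detection used donor plus acceptor beads, 10 µg/mL apiece, read by AlphaScreen after 30 min at room temperature.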
# Marburg entry inh: qHTS for inhibitors of binding or entry into cells for Marburg Virus; Marburg virus pseudotyped entry inhibition, cell reporter; Potency, µM (series often up to 37.8 µM), for inactives: at the highest dose activity change, negative = inhibition, actives largely listed as inhibitors; 1.8% of 300,000 active; AID 540276, 2011; calls by dose curve; tested in HEK293 cells
# Lassa entry inh: qHTS for Inhibitors of binding or entry into cells for Lassa Virus; Lassa virus pseudotype entry inhibition, cell reporter; Potency, µM (titrated, usually from 37.9 µM), for the others: at the highest dose activity change, negative = inhibition, hits mostly inhibitors; 1.2% of 300,000 active; calls by dose curve; tested in HEK293 cells; note: nearly all actives have a fitted effect of over 50% in size
# The depositor's hits bear a star; ? = inconclusive; / = not tested or not shown; ! = repeats disagree; [ ] = remark or other dose. A selection: hits, their analogues and other compounds. The true share with any hit is near 2.3%. Unless noted, calls come from the whole dose curve; as a rule, active = well fitted curve in the direction sought with a large enough effect; inconclusive = small, poorly fitted or top-dose-only effect, or another doubt; inactive = no such curve, though single readings can be large; an effect the other way counts as inactive or inconclusive. Unless noted, % is set by controls: 0 for no effect and ±100 for the full control effect; potency is the fitted concentration of half-maximal effect.
SMILES,AmpC inh detg,AmpC no deterg,AMA1-RON2 inh,Marburg entry inh,Lassa entry inh
Cc1ccccc1NC(=O)Cc1nc(COC(=O)c2ccc(Cl)c(S(N)(=O)=O)c2)cs1,-15.1%,35.5µM*,8.3%,-5.7%,?
Cc1ccc(/C=N/NC(=O)c2cc(-c3ccncc3)nc3ccccc23)o1,1.2%,-4.3%,76.5%,?,-8.2%[46.1 µM]
COc1cccc(-c2sc3ccc(OC)cc3c2-c2ccc(OCCN(C)C)cc2)c1,/,136.6%,14.1µM*,/,/
C/C(=N\NC(N)=S)c1ccc2c(c1)OCCO2,-5.2%,-24.7%,53.1%,-1.6%,-26.9%
C/C=C(/C(=C/C)c1ccc(O)cc1)c1ccc(O)cc1,?,-18.2%,10.0%,-29.8%,25.9µM*
Cc1ccccc1Nc1nc(N)c(C(=O)c2ccccc2Cl)s1,?,/,/,/,11.1%[46.1 µM]
CC1=[N+](C)c2c(ccc3cccnc23)C1(C)C,1.8%,-7.2%,-11.3%,?,5.62µM*
Cc1cc(O)c(C=O)c2c1C(=O)Oc1c(CO)c(O)c3c(c1O2)C(O)OC3=O (stereo not given),50.1µM*,-40.5%,1.12µM*,/,?
CCN(CC)c1ccc(C(=O)OCc2cc(=O)oc3cc(O)ccc23)cc1,-1.5%,?,-9.6%,?,14.6µM*
NS(=O)(=O)c1ccc(N/N=C/c2cn(-c3ccccc3)nc2-c2cccs2)c([N+](=O)[O-])c1,?,-24.2%,-25.3%,10µM*,?
Cc1ccc(CN2C(=O)C3(SCC(=O)N3c3ccc(C)c(C)c3)c3ccccc32)cc1 (stereo not given),0.9%,/,/,/,?
C=CCOc1ccc2nc(NC(=O)OC)[nH]c2c1,-12.7%,-17.0%,1.3%,?,?
COC(=O)C1=C(C)N(Cc2ccccc2)C(=NCCc2c[nH]c3ccccc23)NC1c1cccc(F)c1 (stereo not given),/,/,/,-16.8%[14.2 µM],?
O=C(Nc1cccc(S(=O)(=O)N2CCCC2)c1)c1ccc2c(c1)OCO2,-3.2%,-15.8%,3.1%,-0.3%,-9.2%
CCOc1cc(CN2CCN(c3cccc(C(F)(F)F)c3)CC2)ccc1O,1.3%,25.0%,?,16.4µM*,-5.5%
COc1ccc(N(CC(=O)NCc2ccco2)S(=O)(=O)c2ccccc2)cc1,3.3%,-8.9%,-13.5%,-9.0%[46.1 µM],/
CC(C)C(=O)N[C@H]1CCCN1C(=O)C=Cc1ccccc1,/,/,/,-22.4%[14.2 µM],?
CCOC(=O)c1cc(-c2ccccc2)n(CCC(=O)NCCc2ccccc2)c1C,7.4%,/,/,/,11.2µM*
O=C1O[C@@H](N2CCN(C/C=C\c3ccccc3)CC2)c2ccccc21,/,/,/,2.9%,/
COc1ccc(C(=O)NCC(c2ccc3c(c2)OCO3)N2CCOCC2)cc1OC (stereo not given),1.2%,/,/,/,?
C=CCOC(=O)C(C(C)=O)[C@@H](NC(=O)OC)c1ccc(F)cc1 (stereo not given in full),/,/,/,19.6%[14.2 µM],/
CC1=Nc2cc(C(=O)NCCCOC(C)C)ccc2Sc2ccccc21,-5.5%,78.6%,-8.6%,?,?
COc1ccc(C(=O)OCC(=O)Nc2nc3c(F)c(F)c(F)cc3s2)cc1OC,3.4%,-12.5%,4.0%,?,-0.2%
CN1CCCC1CCOC(C)(c1ccccc1)c1ccc(Cl)cc1 (stereo not given),/,/,0.4%,9.2µM*,20.6µM*
Cc1cccc(N2CCN(S(=O)(=O)c3ccc4c(c3)C(C(C)C)C(=O)N4)CC2)c1C (stereo not given),18.9%,/,/,/,1.26µM*
SMILES,AmpC inh detg,AmpC no deterg,AMA1-RON2 inh,Marburg entry inh,Lassa entry inh
Cc1ccc(NC(=O)Cn2c(=O)n(CCC(=O)N3CCc4ccccc4C3)c(=O)c3ccccc32)c(C)c1,2.0%,/,/,-2.6%[46.1 µM],-21.8%[46.1 µM]
CC(Oc1ccc(F)cc1)C(=O)Nc1ccc2ccccc2c1 (stereo not given),-6.5%,-24.8%,7.7%,11.6µM*,?
COc1cc(/C=C/C(=O)OCC(=O)NCc2ccco2)ccc1O,-19.3%,-22.1%,-5.9%,?,?
COc1ccccc1C1(O)CCN(CC(=O)Nc2nc(-c3ccccc3)cs2)CC1,6.3%,74.3%,20.6%,?,5.62µM*
COc1cccc(NC(=O)c2ccc3c(c2)OCCO3)c1,3.2%,-5.0%,2.7%,?,1.12µM*
CC(=O)Nc1c(C)nn(-c2ccccc2)c1N1CCC(C(=O)Nc2cccc(C(F)(F)F)c2)CC1,8.4%,/,/,/,-9.0%[46.1 µM]
Cc1cc(O)c(CN(C)C)c2c1C(=O)/C(=C/c1ccco1)O2,-0.2%,-3.5%,5.8%,/,/
C[C@H]1C=CCC(=O)N[C@@H](c2ccc3ccccc3c2)[C@@H](C)C=CCC(=O)N[C@@H]1c1ccc2ccccc2c1,/,/,/,20.2%[14.2 µM],/
CCOC(=O)NC1(NC(C)C)Oc2ccccc2O1,-6.2%,-20.0%,6.8%,12.8%,-19.2%
CCn1c(/C=C/N(C(C)=O)c2ccccc2)[n+](CCCS(=O)(=O)[O-])c2cc(Cl)c(Cl)cc21,-4.9%,-12.1%,-0.2%,5.5%[46.1 µM],3.2%[46.1 µM]
CCN1CCc2c(sc(NC(=O)c3cc4ccccc4cc3OC)c2C(N)=O)C1,-11.2%,148.1%,15.5%,11.2µM*,-1.8%[46.1 µM]
CCOP(=O)(OCC)c1nc(-c2ccc(Cl)cc2Cl)oc1N1CCCCC1,0.9%,227.3%,4.2%,?,6.31µM*
Nc1nn(-c2ccccc2)c(N)c1N=Nc1ccc2c(c1)OCO2,?,-45.4%,2.8%,8.91µM*,?
CCCCC[C@H]1CCCCC[C@H](O)C[C@H](O)[C@@H](O)/C=C/C(=O)O1,/,/,-1.3%,/,/
CCOC(=O)c1c(CN2CCOCC2)n(-c2ccccc2)c2cc(Br)c(O)cc12,-3.2%,118.8%,3.5%,12.2%,-5.4%
COc1ccc(OC)c(-c2nnc3n(Cc4ccc(C)cc4)c(=O)c4ccccc4n23)c1,24.4%,/,/,-8.8%[46.1 µM],0.9%[46.1 µM]
Cc1nn2c(NCc3ccccn3)cc(C(C)(C)C)nc2c1-c1ccccc1,2.0%,-7.5%,63.9%,/,/
CC(=O)Nc1ccc(C(=O)Nc2cccc(S(=O)(=O)N(C)c3ccccc3)c2)cc1,-11.9%,-23.7%,2.1%,/,/
CC1CN(CCOc2ccc([N+](=O)[O-])cc2)CC(C)O1 (stereo not given),-9.9%,-15.1%,-15.1%,?,12.1%
O=C(Nc1ccc(-c2nc3ccccc3s2)cc1)C1=COCCO1,-0.6%,-13.6%,-10.4%,0.794µM*,2µM*
Cc1ccc(NC(=O)N2CCc3c([nH]c4ccccc34)C2c2ccccc2F)c(Cl)c1 (stereo not given),30.4%,/,/,/,7.94µM*
COc1ccc(N(C(=O)CCl)C(C(=O)NC2CCCCC2)c2cccnc2)cc1 (stereo not given),-10.7%,127.4%,0.4%,?,12.6µM*
NCC(O)C1CCCCCCC1 (stereo not given),/,/,/,7.08µM*!,2.6%
